Here are results for 29 compounds from the supplement of paper PMC6522484.

The structures appear in SMILES notation. ± gives the standard deviation of the averaged measurements.

Test [1] deals with DLD1. Nature of the test: cell viability (CellTiter-Glo) relative to plate median (fraction of plate median); higher = more viable cells. The note with it: 5 µM; treatment time 24 h; reporter: 7TFP. In a few lines:
(§1)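 Colorectal cancer lines with stably integrated lentiviral TCF/Wnt firefly luciferase reporters received library compounds at a final 5 µM, 24 h after seeding into 384-well plates, for a 24 h exposure. Reported figures are plate-median-normalised firefly luciferase or CellTiterGlo luminescence per well. They average two independent replicates.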

A further test relates to HCT116. Described as above. As to conditions: 5 µM; treatment time 24 h; reporter: TCF4/Wnt. A digest of the protocol: as §1
Test [2] concerns SW480. The test is described as above. As to conditions: 5 µM; treatment time 24 h; reporter: 7TFP. A digest of the protocol:
as §1

Test [3] deals with DLD1. As to the kind of experiment: TCF/Wnt firefly luciferase reporter signal relative to plate median (fraction of plate median); higher = higher Wnt reporter signal. As to conditions: 5 µM; treatment time 24 h; reporter: 7TFP. A digest of the protocol: as §1
(In general: In a reporter assay the amount or activity of a reporter protein is the signal.)

For test [4], the system named is SW480. The description is as above. The note with it: 5 µM; treatment time 24 h; reporter: 7TFP. A digest of the protocol:
as §1

With `Cc1cc2nc3c(=O)[nH]c(=O)nc-3n(C[C@H](O)[C@H](O)[C@H](O)CO)c2cc1C`, the cell viability in the test on DLD1 [1] amounted to 0.984 ± 0.052; in the test on HCT116 it was 0.919 ± 0.051; in the test on SW480 [2], 0.974 ± 0.016. The entries for the “TCF/Wnt firefly luciferase reporter signal” value in the test with DLD1 [3] and in the test with SW480 [4] were 1.07 ± 0.035 and 0.907 ± 0.021, respectively.
Consider `CC(C)[C@H]1CC[C@H](C(=O)N[C@H](Cc2ccccc2)C(=O)O)CC1`, for which the results for the cell viability with DLD1 [1], in the test on HCT116 and with SW480 [2] were 0.905 ± 0.0028, 0.972 ± 0.0014 and 0.973 ± 0.067, respectively. Moreover, the “TCF/Wnt firefly luciferase reporter signal” value with DLD1 [3] was determined as 1.03 ± 0.014; in the test on SW480 [4], 0.983 ± 0.014.
On the same counts, the results for `COc1cc(C/C=C/c2ccccc2)c(OC)cc1O` are 1.02 ± 0.055, 1.06 ± 0.093, 1.03 ± 0.042, 1.05 ± 0.22 and 1.04 ± 0.035.
On the same counts, the results for `Clc1cccc(Cl)c1NC1=NCCN1` are 0.987 ± 0.033, 0.925 ± 0.16, 0.988 ± 0.013, 1.065 ± 0.0071 and 1.01 ± 0.11.
The matching figures for `CC(C)NCC(O)COc1ccc(COCCOC(C)C)cc1` (stereo not given): 0.948 ± 0.017, 0.99 ± 0.0057, 0.933 ± 0.0028, 1.03 ± 0.042 and 0.964 ± 0.066.
For the compound `COc1ccc2[nH]cc(CCNC(C)=O)c2c1`, the cell viability is 0.961 ± 0.0071 with DLD1 [1], 1.11 ± 0.05 in the test on HCT116 and 0.974 ± 0.052 in the test on SW480 [2]. Also, the “TCF/Wnt firefly luciferase reporter signal” value with DLD1 [3] came out at 0.967 ± 0.046; with SW480 [4], 0.983 ± 0.095.
Consider `S=c1[nH]cnc2nc[nH]c12`, for which the cell viability in the test on DLD1 [1] was found to be 0.733 ± 0.044; with HCT116, 0.989 ± 0.1; in the test on SW480 [2] it was 0.932 ± 0.012. For the same compound, the “TCF/Wnt firefly luciferase reporter signal” value with DLD1 [3] was 1.22; with SW480 [4], 1.03 ± 0.021.
On to `CC[C@H]1OC(=O)[C@H](C)C(=O)[C@H](C)[C@@H](O[C@@H]2O[C@H](C)C[C@H](N(C)C)[C@H]2O)[C@](C)(OC)C[C@@H](C)C(=O)[C@H](C)[C@H]2N(CCCCn3cnc(-c4cccnc4)c3)C(=O)O[C@]12C`, for which the cell viability is 0.997 ± 0.018 in the test on DLD1 [1], 0.968 ± 0.1 with HCT116 and 1.02 ± 0.04 in the test with SW480 [2]. Further, the “TCF/Wnt firefly luciferase reporter signal” value with DLD1 [3] was 1.07 ± 0.05; in the test with SW480 [4], 1.07 ± 0.035.
For `COc1cccc2c1C(=O)c1c(O)c3c(c(O)c1C2=O)C[C@@](O)(C(=O)CO)C[C@@H]3O[C@H]1C[C@H](N)[C@@H](O)[C@H](C)O1`, the cell viability in the test on DLD1 [1] worked out at 1.03 ± 0.028; in the test on HCT116, 0.589 ± 0.19; with SW480 [2], 1.11 ± 0.13. Also, the entries for the “TCF/Wnt firefly luciferase reporter signal” value with DLD1 [3] and in the test with SW480 [4] were 1.16 ± 0.014 and 0.727 ± 0.082, respectively.
On the same counts, the results for `COc1ccc2c(C)cc(=O)oc2c1` are 0.974 ± 0.027, 0.962 ± 0.022, 0.939 ± 0.0071, 0.803 ± 0.14 and 0.869 ± 0.099.
The matching figures for `Cc1c(N(C)C)c(=O)n(-c2ccccc2)n1C`: 0.898 ± 0.025, 0.981 ± 0.13, 0.991 ± 0.069, 1.1 ± 0.028 and 0.821 ± 0.057.
On the same counts, the results for `Clc1ccc(COC(Cn2ccnc2)c2ccc(Cl)cc2Cl)cc1` (stereo not given) are 0.944 ± 0.11, 0.972 ± 0.0085, 0.99 ± 0.029, 0.936 ± 0.13 and 1.03 ± 0.074.
In the case of `C[C@@H]1CCC[C@H](C)N1NC(=O)c1ccc(Cl)c(S(N)(=O)=O)c1`, the results for the cell viability in the test on DLD1 [1], with HCT116 and in the test on SW480 [2] were 1.04 ± 0.068, 0.9815 ± 0.00071 and 0.96 ± 0.0071, respectively. Besides, the “TCF/Wnt firefly luciferase reporter signal” value amounted to 0.993 ± 0.0099 in the test with DLD1 [3] and 0.984 ± 0.052 in the test with SW480 [4].
On the same counts, the results for `COC1=C[C@@H](C)[C@@H]2C[C@H]3OC(=O)C[C@H]4C(C)=C(OC)C(=O)[C@H]([C@@]2(C)C1=O)[C@@]34C` are 0.975 ± 0.064, 0.972 ± 0.054, 0.979 ± 0.044, 1.025 ± 0.0071 and 1.
The matching figures for `O=C(Cc1ccccc1)NO`: 1.03 ± 0.028, 0.878 ± 0.13, 1 ± 0.027, 0.789 ± 0.064 and 0.869 ± 0.014.
For the compound `O=C(O[C@@H]1Cc2c(O)cc(O)cc2O[C@@H]1c1cc(O)c(=O)c2c(O)c(O)cc([C@H]3Oc4cc(O)cc(O)c4C[C@H]3OC(=O)c3cc(O)c(O)c(O)c3)c2c1)c1cc(O)c(O)c(O)c1`, the figures for the cell viability in the test with DLD1 [1], in the test with HCT116 and in the test with SW480 [2] were 0.996 ± 0.035, 0.9235 ± 0.0064 and 1.045 ± 0.0071, respectively. The “TCF/Wnt firefly luciferase reporter signal” value with DLD1 [3] came to 0.903 ± 0.041; with SW480 [4] it was 1.04.
The matching figures for `COC(C)c1cccc2nc3c(C(=O)O)cccc3nc12` (stereo not given) [Saphenic acid methylether]: 1.03 ± 0.052, 1.13 ± 0.028, 1.04 ± 0.028, 0.907 ± 0.1 and 1.15 ± 0.14.
The matching figures for `NC(=O)N(CCc1ccccc1)CCc1ccccc1` [N, N-Bis(2-phenylethyl)urea]: 1.08 ± 0.085, 1.01 ± 0.014, 1.06 ± 0.021, 1.03 ± 0.028 and 0.946 ± 0.077.
On the same counts, the results for `COC(=O)C[C@H]1C2(C)CC34OC5(C)O[C@@]6([C@H](OC)C(OC(=O)C(C)C)[C@]7(C)C(/C(=C(/OC)C(C)C)C(=O)O[C@H]7c7ccoc7)[C@@]6(O5)[C@H](OC)[C@@]3(OC)C2OC(C)=O)[C@]14C` (stereo not given in full) are 1.025 ± 0.0071, 0.916 ± 0.013, 0.9595 ± 0.00071, 0.883 ± 0.065 and 0.903 ± 0.016.
Turning to `CCC(=O)O[C@H]1CC[C@H]2[C@@H]3CCc4cc(O)ccc4[C@H]3CC[C@]12C`, the cell viability is 1.01 ± 0.023 in the test on DLD1 [1], 1 ± 0.16 with HCT116 and 1.02 ± 0.014 in the test with SW480 [2]. Also, the “TCF/Wnt firefly luciferase reporter signal” value in the test on DLD1 [3] came out at 0.888 ± 0.11; with SW480 [4], 0.994 ± 0.052.
On the same counts, the results for `Nc1cc(C(Cl)=C(Cl)Cl)c(S(N)(=O)=O)cc1S(N)(=O)=O` are 0.9995 ± 0.00071, 1.125 ± 0.0071, 1.03 ± 0.014, 1.17 ± 0.11 and 1.1 ± 0.078.
`CC[C@H]1OC(=O)[C@H](C)[C@@H](O[C@H]2C[C@@](C)(OC)[C@@H](O)[C@H](C)O2)[C@H](C)[C@@H](O[C@@H]2O[C@H](C)C[C@H](N(C)C)[C@H]2O)[C@](C)(O)C[C@@H](C)CN(C)[C@H](C)[C@@H](O)[C@]1(C)O`: the cell viability with DLD1 [1] was determined as 1.065 ± 0.0071; with HCT116, 0.8915 ± 0.0035; in the test with SW480 [2] it was 1.01 ± 0.049. Besides, the “TCF/Wnt firefly luciferase reporter signal” value with DLD1 [3] is 0.97 ± 0.1; with SW480 [4], 1.04 ± 0.12.
As for `CCOC(=O)c1c(C)cc(O)cc1O`, the cell viability in the test on DLD1 [1] was determined as 1.11 ± 0.085; in the test on HCT116, 1.01 ± 0.09; with SW480 [2] it was 1.07 ± 0.014. The “TCF/Wnt firefly luciferase reporter signal” value in the test with DLD1 [3] came to 1.06 ± 0.14; with SW480 [4], 1.08 ± 0.042.
On the same counts, the results for `Cc1nnc(SCC2=C(C(=O)O)N3C(=O)[C@@H](NC(=O)Cn4cnnn4)[C@H]3SC2)s1` are 0.941 ± 0.035, 0.941 ± 0.011, 0.962 ± 0.044, 0.942 ± 0.15 and 0.834 ± 0.16.
Regarding `COc1cccc2c1C(=O)c1c(O)c3c(c(O)c1C2=O)C[C@@](O)(C(=O)CO)C[C@@H]3O[C@H]1C[C@H](N)[C@H](O)[C@H](C)O1`, the cell viability with DLD1 [1] is 1.04 ± 0.059; in the test on HCT116 it was 0.67 ± 0.22; with SW480 [2], 1.08 ± 0.035. Also, the “TCF/Wnt firefly luciferase reporter signal” value in the test with DLD1 [3] was 1.09 ± 0.099; in the test with SW480 [4] it was 0.682 ± 0.11.
The matching figures for `O=C(O)CCCCCCCCCCCC[C@@H]1C=CCC1`: 1 ± 0.055, 1.03 ± 0.058, 0.966 ± 0.1, 1.15 ± 0.014 and 1 ± 0.096.
The matching figures for `CC(=O)O[C@H]1C[C@@H](OC(C)=O)C(C)(C)[C@@H]2C[C@@H](OC(C)=O)[C@]3(C)[C@H](CC[C@@]4(C)[C@H](c5ccoc5)OC(=O)[C@H]5O[C@@]534)[C@@]12C`: 1.11 ± 0.14, 1.18 ± 0.028, 1.15 ± 0.042, 1.07 ± 0.12 and 1.04 ± 0.021.
The matching figures for `C=CC(C)(O)CCC1C(=C)CC(OC(C)=O)C2C(C)(C)CCCC12C` (stereo not given): 0.929 ± 0.03, 0.908 ± 0.041, 0.971 ± 0.033, 0.798 ± 0.013 and 0.87 ± 0.17.
On to `CCCCCCCCCCCCCc1ccco1`, for which the cell viability in the test on DLD1 [1] is 1.05; with HCT116, 1.03 ± 0.021; in the test with SW480 [2], 1.02 ± 0.021. Also, the “TCF/Wnt firefly luciferase reporter signal” value is 0.964 ± 0.14 with DLD1 [3] and 0.987 ± 0.12 in the test with SW480 [4].
